# Laboratory results taken from PubChem BioAssay (NCATS).
# A number with no mark means an inactive call. Where a call stands in place of a potency, no number is given. Active and inactive are the calls of the source. Calls come from the whole dose curve; as a rule, active = well fitted inhibition curve with a large enough effect; inconclusive = small, poorly fitted or top-dose-only effect; inactive = flat fitted curve, though single readings scatter.
# Test system: Nanoluciferase (engineered Oplophorus gracilirostris luciferase)
# Test: Primary Nanoluciferase (NLuc) qHTS assay for identification of artifact compounds. (AID 1845222);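 note: NLuc secreted into diluted conditioned medium of S16 cells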
# Conditions: NLuc-conditioned medium, Nano-Glo luminescence, 5 min; series mostly up to 54.1 µM
# Summary of the method: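 qHTS format, against NLuc in S16 cell-conditioned medium. Nano-Glo substrate 1:100 was added after 15 min at room temperature. Luminescence was taken after a further 5 min.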
Compound,"activity, negative = inhibition",Potency
C[C@@H]1O[C@@H](O[C@@H]2[C@@H](O[C@@H]3O[C@@H](C)[C@H](O[C@@H]4OC[C@H](O)[C@H](O[C@@H]5OC[C@@H](O)[C@H](O)[C@H]5O)[C@H]4O)[C@@H](O[C@@H]4OC[C@](O)(CO)[C@H]4O)[C@H]3O)[C@H](OC(=O)[C@]34CCC(C)(C)C[C@H]3C3=CCC5[C@@]6(C)C[C@H](O)[C@H](O[C@@H]7O[C@H](CO[C@@H]8OC[C@H](O)[C@H](O)[C@H]8O)[C@@H](O)[C@H](O)[C@H]7O)C(C)(C)C6CC[C@@]5(C)[C@]3(C)C[C@H]4O)OC[C@H]2O)[C@H](O)[C@H](O)[C@H]1O (some centres undefined),1.99% [at 11.6 µM],–
Cc1cc(C(=O)Nc2cccc(C(=O)Nc3cccc(C(F)(F)F)c3)c2)on1,–,inactive
COc1ccc2c(OC)c3ccoc3nc2c1OC,–,inactive
COc1c2cc(c(O)c1OC)-c1cc(ccc1O)CCC(O)CCCC2 (centres undefined),–,inactive
O=C1NC(=O)C(c2cn3c4c(cccc24)CCC3)C1c1c[nH]c2ccccc12 (centres undefined),–,inactive
Cc1cccc(-c2[nH]c(Cc3cccc(C(N)=O)c3)nc2-c2ccc3nccnc3c2)n1,–,inactive
C[C@@H]1C[C@@H](O)[C@@]23CO[C@@H](O)[C@@H]2CCC[C@@H]3[C@@]12C[C@@H](c1ccoc1)OC2=O,–,inactive
CC[C@H](NC(=O)[C@H](CS(=O)(=O)CC1CC1)N[C@@H](c1ccc(F)cc1)C(F)(F)F)C(=O)C(=O)NC1CC1,–,inactive
O=C(O)CCCCCC[C@H]1C(=O)NC(=O)N1CC[C@@H](O)C1CCCCC1,–,inactive
CC1(C)CC2=C3C=CC4C5(C)CCC(O)C(C)(C)C5CCC4(C)C3(C)CCC2(C)C(O)C1 (centres undefined),–,inactive
COC(=O)c1cc(OC)c(O[C@@H]2O[C@@H](C)[C@H](O)[C@@H](O)[C@H]2O)c(OC)c1,–,inactive
C=CC(C)(O)C(O)CC1C(C)(O)C(O)C(O)C2C(C)(C)CCCC21C (centres undefined),–,inactive
C=C[C@]1(C)C=C2CCC3C(C)(CCC[C@@]3(C)C(=O)O)C2CC1 (some centres undefined),–,inactive
C/C1=C\CCC2=C[C@@H](OC2=O)c2c(C)coc2C1,–,inactive
COc1ncc2cc(C(=O)Nc3cc(C(=O)NCc4cccc(Cl)c4)ccc3Cl)c(=O)[nH]c2n1,–,inactive
O=C(c1ccc2nccnc2c1)N1CCCCC1,–,inactive
O=C1Nc2ccccc2C(O)(c2ccccc2)C1O (centres undefined),–,inactive
C=C1C(=O)O[C@@H]2C[C@H](C)[C@@]3(O)C=C(C(C)=O)[C@]4(CC3C[C@H]12)C(=O)O[C@H]1C[C@@H](C)C(CCC(C)=O)=CC[C@H]14 (some centres undefined),–,inactive
CCn1c(=O)c(-c2ccn[nH]2)cc2c(C)nc(N)nc21,–,inactive
NC(=O)c1cccc(-c2cc(OC(=O)NC3CCCCC3)ccc2O)c1,–,inactive

Compound,"activity, negative = inhibition",Potency
O=C(Nc1ccccc1)N1CCN(Cc2ccc3ccccc3n2)CC1,–,inactive
Cn1nc(C(C)(C)C)cc1C(=O)NC(Cc1cccc(Cl)c1)C(=O)NCC#N (centres undefined),–,inactive
CCO[C@@H]1OC(=O)C[C@@H]1NC(=O)[C@@H]1CCCN1C(=O)[C@@H](NC(=O)c1ccc(N)c(Cl)c1)C(C)(C)C,–,inactive
C[C@@H]1O[C@@H](O[C@H]2[C@@H]3C=CO[C@@H](O[C@@H]4O[C@H](CO)[C@@H](O)[C@H](O)[C@H]4O)[C@@H]3[C@@]3(CO)O[C@@H]23)[C@H](OC(=O)/C=C/c2ccc(O)c(O)c2)[C@H](O)[C@H]1O,–,inactive
COc1ccc(CC2NCCc3c2[nH]c2ccc(C)cc32)cc1OC (centres undefined),–,inactive
C=C1CCC2C(C)(C(=O)OC)CCCC2(C)C1CCC(C)CC(=O)O (centres undefined),–,inactive
Cc1cc(-c2cc(O)ccc2Cl)cc2nnc(Nc3ccc(OCCN4CCCC4)cc3)nc12,–,inactive
CC(C)(O[C@@H]1O[C@H](CO)[C@@H](O)[C@H](O)[C@H]1O)C(OC(=O)/C=C\c1ccc(O)cc1)C(=O)OCc1ccc(O[C@@H]2O[C@H](CO)[C@@H](O)[C@H](O)[C@H]2O)cc1 (some centres undefined),–,inactive
C=C[C@H]1C(O[C@@H]2O[C@H](CO)[C@@H](O)[C@H](O)[C@H]2O)OC=C2C(=O)N3CCc4c([nH]c5ccccc45)C3CC21 (some centres undefined),–,inactive
C=C(C(=O)OC)C1C(O)CC2(C)C(O)CCC(=O)C2C1O (centres undefined),–,inactive
COc1cc(NC(=O)Nc2cccc(CNC(=O)O[C@H]3CCOC3)c2)ccc1-c1cnco1,–,inactive
C/C=C(\C)C(=O)OCC1OC(OC2OC(COC(=O)/C(C)=C/C)C(OC3OC(CO)C(OC(=O)/C(C)=C/C)C(OC(=O)/C(C)=C/C)C3O)C(O)C2O)C(O)C(O)C1OC1OC(CO)C(OC(=O)/C(C)=C/C)C(OC(=O)/C(C)=C/C)C1O (centres undefined),0% [at 11.6 µM],–
C=CC(C)(C)C12C=C(OC)C(=O)N3C(C(C)C)C(=O)NC31N(OC)c1ccccc12 (centres undefined),–,inactive
CC/C=C\CCO[C@@H]1O[C@H](CO)[C@@H](O)[C@H](O)[C@H]1O,–,inactive
O=C(O)/C=C/c1cc2c(cc1O[C@@H]1O[C@H](CO)[C@@H](O)[C@H](O)[C@H]1O)OCO2,–,inactive
C[C@@H]1O[C@@H](O[C@H]2[C@H](O[C@H]3CC[C@@]4(C)C(CC[C@]5(C)C4C=C[C@]46OC[C@@]7(CCC(C)(C)C[C@H]74)[C@@H](O)C[C@]65C)[C@]3(C)CO)O[C@H](CO)[C@@H](O)[C@@H]2O[C@@H]2O[C@H](CO)[C@@H](O[C@@H]3O[C@@H](C)[C@H](O)[C@@H](O)[C@H]3O)[C@H](O)[C@H]2O)[C@H](O)[C@H](O)[C@H]1O (some centres undefined),-2% [at 11.6 µM],–
C=C1C[C@]23C[C@H]1CC[C@H]2[C@@]12CC[C@H](O)[C@@](C)(C(=O)O1)[C@H]2[C@@H]3C(=O)O,–,inactive
CC(C)C[C@H](CC(=O)NO)C(=O)N[C@@H](Cc1ccc2ccccc2c1)C(=O)N[C@@H](C)C(=O)NCCN,–,inactive
CCCC(=O)O[C@@H]1[C@@H]2[C@@H](OC(C)=O)[C@]3(C)C(=O)[C@H]4[C@@H](OC(C)=O)C(C)(C)C[C@H]4[C@]3(C)C(=O)[C@@]2(OC(C)=O)C[C@@H]1C,–,inactive
